Consider nine compounds from PubChem BioAssay (NCATS).

Experiment [1] can be described thus: AP1 Signaling Pathway (AID 357).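 Further: ME-180 reporter cells stimulated with EGF at its EC50 level; on the % scale 0 is the no-effect control and ±100 the full control effect.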 The method, boiled down: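 In this screen, ME-180 cells in Opti-MEM with 0.5% dialyzed FBS received EC50 EGF and compound titrations for 5 h. AP-1 reporter beta-lactamase was detected via CCF4 ratio, giving AC50 for positive and negative modulators.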
Experiment [2] addresses Cytochrome P450 1A2 (Homo sapiens) (UniProt P05177). Nature of the experiment: p450-cyp1a2 (AID 410; calls by dose curve; further: potency means the concentration at half of the fitted maximal effect;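 on activity change, negative = inhibition: -100% = full effect of reference inhibitor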). The method, boiled down: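 Human CYP1A2 (20nM) demethylated Luciferin-ME at its Km (100uM) in 100mM KPO4. After 10 min compound preincubation, NADPH regeneration ran the reaction 60 min at room temperature. Luciferin was read by luminescence, normalized to 57 uM furafylline.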

The nature of experiment [3]: NFAT Signaling Pathway (AID 444).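 Further: carbachol stimulus at about its EC50 of 1 µM final; on the % scale 0 is the no-effect control and ±100 the full control effect.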 The conditions noted are these: Jurkat NFAT-bla M1, carbachol, beta-lactamase ratio, 5 h; at 38 µM (top of the series) unless noted. The method, boiled down:
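Jurkat cells carrying an NFAT-driven β-lactamase reporter and co-transfected muscarinic M1 receptor were treated with compound plus carbachol (1 uM final, an EC50 level) for 5 h at 37 °C. CCF4 loading followed for 1 h at RT; 460/530 nm ratio gave %activity.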

In experiment [4] the target is Glucocorticoid receptor (Homo sapiens) (UniProt P04150). Kind of experiment: GR-GFP Redistribution (AID 450;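 active means compounds whose dose series gives a full or clear partial fitted curve of increased nuclear translocation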; further: potency means the concentration at half of the fitted maximal effect). The conditions noted are these: U2OS GR-GFP nuclear translocation, laser cytometry, 2 h.
Glucocorticoid receptor (Homo sapiens), sequence (P04150 whole entry, looked up): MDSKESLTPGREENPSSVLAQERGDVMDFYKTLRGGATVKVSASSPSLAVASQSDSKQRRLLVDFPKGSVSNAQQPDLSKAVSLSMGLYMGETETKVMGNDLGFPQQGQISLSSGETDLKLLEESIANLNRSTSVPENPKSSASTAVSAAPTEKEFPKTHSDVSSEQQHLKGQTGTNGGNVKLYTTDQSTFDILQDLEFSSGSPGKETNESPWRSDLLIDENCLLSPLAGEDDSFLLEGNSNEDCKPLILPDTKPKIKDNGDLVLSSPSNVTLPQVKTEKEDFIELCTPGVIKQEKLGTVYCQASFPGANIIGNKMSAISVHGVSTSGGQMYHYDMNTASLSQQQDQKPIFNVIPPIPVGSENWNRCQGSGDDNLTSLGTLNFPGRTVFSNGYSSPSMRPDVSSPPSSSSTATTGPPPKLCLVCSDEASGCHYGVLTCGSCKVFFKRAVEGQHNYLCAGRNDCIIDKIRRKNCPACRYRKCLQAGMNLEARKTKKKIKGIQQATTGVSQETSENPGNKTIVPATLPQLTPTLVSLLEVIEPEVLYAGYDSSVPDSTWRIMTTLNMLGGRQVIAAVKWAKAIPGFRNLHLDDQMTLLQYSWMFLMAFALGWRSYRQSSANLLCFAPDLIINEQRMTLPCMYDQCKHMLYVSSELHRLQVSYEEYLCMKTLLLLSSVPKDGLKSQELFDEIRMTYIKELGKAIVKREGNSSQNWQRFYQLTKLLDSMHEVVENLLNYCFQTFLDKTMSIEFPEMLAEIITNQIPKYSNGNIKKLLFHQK
For experiment [5] the target is unchanged. Kind of experiment: GR-EFC Redistribution (AID 451; calls by dose curve; further: potency means the concentration at half of the fitted maximal effect). The conditions noted are these: CHO-K1 GR-EFC translocation, beta-gal luminescence, 2 h. The method, boiled down:
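CHO-K1 cells stably expressing nuclear-localized β-gal enzyme acceptor and GR fused C-terminally to the enzyme donor fragment; ligand-driven nuclear translocation restores β-gal by complementation. Compounds titrated up to 46 uM final, 2 h at 37 °C; luminescence read.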

The target of experiment [6] is Mitogen-activated protein kinase 10 (Mus musculus) (UniProt Q61831). Nature of the experiment: JNK3 AlphaScreen Assay (AID 530).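 Further: kinase came from lysate of stimulated human HepG2 cells; signal reports phosphorylation of biotinylated GST-cJun 1-79 at Ser73 with 10 µM ATP; on the % scale 0 is the no-effect control and ±100 the full control effect.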 The gist of the method:
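JNK3 came from HepG2 lysates pre-activated with IL-1beta and TNF-alpha and phosphorylated biotinylated GST-cJun (1-79) at 10 uM ATP, pH 7.6, room temperature. Compounds were titrated. AlphaScreen signal used anti-phospho-cJun (Ser73) antibody.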

Experiment [7] in a line: Stat Signaling Pathway (AID 446).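 Further: ME-180 cervical cancer cells given 40 pM IL-6 alongside compound; SIE-controlled beta-lactamase reporter measured as 460/530 nm FRET emission ratio; on the % scale 0 is the no-effect control and ±100 the full control effect.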 The conditions noted are these: ME-180 SIE beta-lactamase reporter, IL-6 stimulated, 5 h; at 38 µM (top of the series) unless noted. The method, boiled down: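 Screening format detects activators and inhibitors alike: ME-180 SIE-bla cells stimulated at 40 pM IL-6 for 5 hrs with compound, then dual-emission beta-lactamase read at 405 nm excitation.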

Experiment [8] has as its target 3',5'-cyclic-AMP phosphodiesterase 4B (Homo sapiens) (UniProt Q07343). Kind of experiment: qHTS Assay for Inhibitors of PDE-IV (AID 607; active means well fitted activation curve with a large enough effect in the main read-out, with a control signal flat, not every such curve was filed as active; further: % of control where 0% means no effect). The method, boiled down:
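The readout is membrane depolarisation from a cAMP-sensing CNG channel, detected with a potential dye at ex 535/em 590. Cells were HEK293-derived (endogenous PDE-IV) at 1000 cells/well, titrated up to 22.9 uM final.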

The nature of experiment [9]: Cell Viability - BJ (AID 421; calls by dose curve;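 further: potency means the concentration at half of the fitted maximal effect; cells exposed to compound for 40 hours at 37 °C before readout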). The conditions noted are these: BJ fibroblast viability, qHTS. The gist of the method: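 Cytotoxicity in human BJ foreskin fibroblasts is scored as loss of cellular ATP after a 40-hour exposure, measured by luciferase luminescence. Controls are DMSO and 100 uM tamoxifen.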
Experiment [10] can be described thus: Cell Viability - Jurkat (AID 426;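 active means dose-dependent loss of cell ATP signal giving a full or clear fitted curve, ranked by lower potency value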; further: potency means the concentration at half of the fitted maximal effect). The conditions noted are these: qHTS. The method, boiled down:
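Jurkat (clone E6-1, human T-cell leukemia) cells, 5000/well in complete medium, were exposed to compound for 40 hr at 37 °C. Viability was read as intracellular ATP by CellTiter-Glo luminescence; AC50 came from Hill fits of concentration-response data.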

Experiment [11] in a line: Cell Viability - Hek293 (AID 427;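 active means compounds whose dose-response curve shows a full or clear partial loss of cell viability, called from curve shape rather than a numeric limit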;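 further: potency means the concentration at half of the fitted maximal effect; cells exposed to compound for 40 hours at 37 °C before reading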). The conditions noted are these: qHTS. The method, boiled down: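 qHTS, human embryonic kidney (adenovirus-transformed) cells; 40 hr cpd, 37 °C; CellTiter-Glo ATP luminescence. Norm: DMSO = 0, 100 uM tamoxifen = 100% inhibition. Hill-fit AC50.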
A short description of experiment [12]: Cell Viability - MRC5 (AID 434; calls by dose curve;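 further: potency means the concentration at half of the fitted maximal effect; potency reflects cytotoxicity seen as loss of intracellular ATP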). The conditions noted are these: MRC5 lung fibroblast viability, qHTS. The gist of the method: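 MRC5 normal human lung fibroblasts (1500/well) were treated with compounds for 40 hr at 37 °C in complete medium, and viable cells were measured as intracellular ATP by CellTiter-Glo luminescence. AC50 came from Hill fits, normalized to DMSO and 100 uM tamoxifen.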

Experiment [13] in a line: Cell Viability - SK-N-SH (AID 435; calls by dose curve;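 further: potency means the concentration at half of the fitted maximal effect; compound exposure lasted 40 h at 37 °C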). The conditions noted are these: SK-N-SH neuroblastoma cell viability qHTS. The method, boiled down:
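Cells seeded at 1500 per well and incubated 5 hr at 37 °C. Compound added, then 40 hr at 37 °C. CellTiter-Glo added, 20 min at room temperature, luminescence read.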

Experiment [14] can be described thus: Cell Viability - N2a (AID 540; active means well fitted cell-killing curve with a large enough effect;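 further: plate controls were DMSO alone for no effect and tamoxifen control for full effect; nearly all actives have a fitted effect of over 45% in size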). The conditions noted are these: N2a mouse neuroblastoma cell viability; activity change, negative = cytotoxicity: at 92.2 µM (top of the series). The method, boiled down: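 Mouse neuroblastoma N2a cells (1500/well) were preincubated 5 hr at 37 °C, then exposed to compounds for 40 hr at 37 °C in complete medium. Viability was read as intracellular ATP by CellTiter-Glo luminescence; AC50 from Hill fits.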

A short description of experiment [15]: Cell Viability - NIH 3T3 (AID 541; active means well fitted cell-killing curve with a large enough effect;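 further: plate controls were DMSO alone for no effect and tamoxifen positive control for full effect; nearly all actives have a fitted effect of over 25% in size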). The conditions noted are these: NIH 3T3 cell viability, qHTS; activity change, negative = cytotoxicity: at 92.2 µM (top of the series). The method, boiled down: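 NIH 3T3 mouse embryo fibroblasts (1000 cells/well) were plated in complete medium and treated with compound for 40 hr at 37 °C. Viability was read as intracellular ATP by CellTiter-Glo luminescence; AC50 values came from Hill-equation fits of concentration-response data.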

Experiment [16] can be described thus: Cell Viability - H-4-II-E (AID 543; active means well fitted cell-killing curve with a large enough effect; further: on the % scale 0 is the no-effect control and ±100 the full control effect; nearly all actives have a fitted effect of over 35% in size). The method, boiled down: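 Rat hepatoma H-4-II-E cells (1500/well) were plated, incubated 5 hr at 37 °C, then exposed to compounds for 40 hr at 37 °C. Cellular ATP was read by CellTiter-Glo luminescence; AC50 came from Hill-equation fits of concentration-response data.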
Experiment [17] is described as follows: Cell Viability - SH-SY5Y (AID 544; active means well fitted cell-killing curve with a large enough effect;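 further: 0% = DMSO alone and -100% = 100 µM tamoxifen; nearly all actives have a fitted effect of over 55% in size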). The method, boiled down:
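Human neuroblastoma SH-SY5Y cells (1500/well) in complete medium were exposed to compounds for 40 hr at 37 °C; intracellular ATP was then quantified by CellTiter-Glo luminescence after 20 min at room temperature. AC50 came from Hill-equation concentration-response fits.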

A short description of experiment [18]: Cell Viability - Renal Proximal Tubule (AID 545; active means well fitted cell-killing curve with a large enough effect;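 further: 0% = DMSO only and -100% = 100 µM tamoxifen; nearly all actives have a fitted effect of over 40% in size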). The conditions noted are these: renal proximal tubule cells viability; activity change, negative = cytotoxicity: at 91.7 µM (top of the series). The method, boiled down:
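Cytotoxicity is scored as a concentration-dependent drop in cellular ATP in primary rat renal proximal tubule cells exposed for 40 hr. AC50 derives from Hill modelling.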

Experiment [19] is described as follows: Cell Viability - Mesenchymal (AID 546; active means well fitted cell-killing curve with a large enough effect;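 further: cells exposed to compound for 40 hours before reading; 0% = DMSO only and -100% = 100 µM tamoxifen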). The gist of the method:
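Normal human renal glomerulus-derived kidney mesenchymal cells, 1000 per well in complete medium, were treated with compounds for 40 hr at 37 °C. Viability was read as intracellular ATP by CellTiter-Glo luminescence; AC50 values came from Hill-equation fits of qHTS concentration-response data.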

Values without a mark were called inactive. Results filed as inconclusive are left out. Active and inactive are the calls of the source. Unless noted, the call rests on the fitted dose curve; in most records, active means well fitted curve in either direction with a large enough effect (not every such curve was filed as active); inconclusive means small, poorly fitted or top-dose-only effect, or another doubt; inactive means flat fitted curve, though single readings scatter. Bounds are passed on as bounds.

Cytochrome P450 1A2 (Homo sapiens), sequence (P05177 whole entry, looked up): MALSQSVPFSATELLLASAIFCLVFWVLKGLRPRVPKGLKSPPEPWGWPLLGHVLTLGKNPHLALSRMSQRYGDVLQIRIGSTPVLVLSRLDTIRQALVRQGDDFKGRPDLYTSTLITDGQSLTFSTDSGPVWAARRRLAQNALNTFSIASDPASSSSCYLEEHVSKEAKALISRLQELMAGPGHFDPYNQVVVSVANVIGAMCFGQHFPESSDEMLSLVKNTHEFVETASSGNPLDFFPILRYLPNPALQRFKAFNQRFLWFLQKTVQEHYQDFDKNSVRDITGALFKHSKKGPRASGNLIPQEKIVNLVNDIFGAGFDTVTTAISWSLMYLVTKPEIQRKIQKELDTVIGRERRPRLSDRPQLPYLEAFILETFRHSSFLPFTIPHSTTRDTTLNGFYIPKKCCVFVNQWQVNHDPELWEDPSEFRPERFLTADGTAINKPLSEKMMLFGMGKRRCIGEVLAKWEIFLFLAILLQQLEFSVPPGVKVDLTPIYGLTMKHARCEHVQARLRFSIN
3',5'-cyclic-AMP phosphodiesterase 4B (Homo sapiens), sequence (Q07343 whole entry, looked up): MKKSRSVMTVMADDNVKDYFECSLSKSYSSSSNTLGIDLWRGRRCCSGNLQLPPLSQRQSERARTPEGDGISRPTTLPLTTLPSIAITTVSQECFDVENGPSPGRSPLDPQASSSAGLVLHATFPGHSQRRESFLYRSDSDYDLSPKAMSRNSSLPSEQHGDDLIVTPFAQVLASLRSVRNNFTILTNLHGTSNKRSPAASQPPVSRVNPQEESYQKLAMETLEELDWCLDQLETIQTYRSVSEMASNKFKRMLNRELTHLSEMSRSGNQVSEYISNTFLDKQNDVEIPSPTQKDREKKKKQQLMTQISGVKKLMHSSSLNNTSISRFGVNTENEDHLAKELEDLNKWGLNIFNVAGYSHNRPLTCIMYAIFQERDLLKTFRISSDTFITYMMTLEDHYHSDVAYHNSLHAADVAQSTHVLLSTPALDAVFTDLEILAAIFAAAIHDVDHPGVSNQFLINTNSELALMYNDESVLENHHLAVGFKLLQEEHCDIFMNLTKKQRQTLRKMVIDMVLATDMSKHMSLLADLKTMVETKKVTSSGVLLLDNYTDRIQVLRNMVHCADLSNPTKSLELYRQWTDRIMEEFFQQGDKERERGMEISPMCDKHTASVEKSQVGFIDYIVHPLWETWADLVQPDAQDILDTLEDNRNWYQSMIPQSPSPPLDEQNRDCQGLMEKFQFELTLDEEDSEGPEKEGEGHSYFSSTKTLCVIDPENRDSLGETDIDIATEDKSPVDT

For the compound `CNC(=O)OCC[N+](C)(C)C`, the result in experiment [1] and in experiment [6] was inactive. Besides, the Potency entry in experiment [2] is “inactive”. In addition, the activity change, negative = inhibition in experiment [3] was 3.8%. For the same compound, the Potency in [4] and in [5] was > 46 µM each time.
Regarding `COc1ccc2[nH]c3c(c2c1)CCNC3`, the call in [1] and in experiment [6] was inactive. Further, the activity change, negative = inhibition in experiment [3] is 4.34%. Further, the activity, negative = inhibition in [7] is 9.97%. In addition, in experiment [5], the Potency is > 46 µM. The Potency result in [8] was “inactive”.
Consider `NNC(N)=O`, for which the call in experiment [1] and in experiment [6] was inactive. Also, the Potency in experiment [9] was > 92 µM; in experiment [10], > 92 µM; in experiment [11], > 92 µM; in [12], > 92 µM; in experiment [13], > 92 µM; in [4] it was > 46 µM. Besides, the Potency in [5] was > 46 µM. Also, in [7], the activity, negative = inhibition is 1.85%. Also, the Potency result in experiment [14], in [15], in experiment [16], in [17], in experiment [18] and in experiment [19] was “inactive” throughout. Moreover, the Potency result in experiment [8] is “inactive”.
For the compound `O=[N+]([O-])c1cc(O)c(O)c([N+](=O)[O-])c1`, the call in experiment [1] and in experiment [6] was inactive. Besides, in experiment [3], the activity change, negative = inhibition was 3.02%. In addition, the activity, negative = inhibition in experiment [7] was 48.1%. Besides, the Potency in experiment [5] is > 46 µM. Moreover, the Potency entry in experiment [8] was “inactive”.
Take `C[N+](C)(C)CCOC(=O)CBr`: the outcome in experiment [1] and in experiment [6] was inactive. In experiment [3], the activity change, negative = inhibition is 13.9%. The activity, negative = inhibition in experiment [7] was -5.3%. Also, the Potency in experiment [5] was > 46 µM. Moreover, in experiment [8], the Potency result was “inactive”.
Regarding `Clc1cc(I)cc(Cl)c1NC1=NCCN1`, in experiment [1], the call was inactive. The values for the Potency in experiment [2], in experiment [4] and in experiment [5] were 15.8 µM (active), > 46 µM and > 46 µM, respectively. In addition, the activity change, negative = inhibition in [3] is -4.12%. Further, the activity, negative = inhibition in experiment [7] is -14.2%. In [8], the Potency entry was “inactive”.
As for `Cc1[nH]c2ccc(O)cc2c1CCN`, the outcome in experiment [1] and in [6] was inactive. Besides, the Potency in experiment [2] is 31.6 µM (active); in experiment [5], > 46 µM. For the same compound, the activity change, negative = inhibition in experiment [3] is 10.3%. The activity, negative = inhibition in experiment [7] was 6.41%. Besides, in [8], the Potency entry is “inactive”.
As to `O=S1(=O)N(CCN2CC=C(c3c[nH]c4cc(F)ccc34)CC2)c2cccc3c2N1CCC3`, the result in experiment [1] and in [6] was inactive. Further, the Potency in experiment [2] is 3.98 µM (active); in experiment [4] it was > 46 µM; in [5], > 46 µM. Also, the activity change, negative = inhibition in [3] was -17.5%. For the same compound, in experiment [7], the activity, negative = inhibition is 22.3%. Also, in experiment [8], the Potency result was “inactive”.
For `Nc1ccc(CCN2CCN(c3cccc(C(F)(F)F)c3)CC2)cc1`, the result in experiment [1] and in experiment [6] was inactive. Moreover, the Potency in experiment [2] is 10 µM (active); in experiment [4], > 46 µM; in [5], > 46 µM. Besides, in experiment [7], the activity, negative = inhibition is -17.7%. Also, in experiment [8], the Potency entry is “inactive”.
